Laboratory results as given in PubChem BioAssay (NCI).
The panel holds about 79,000 compounds, 15% with a hit somewhere; the sample as a whole holds those more often. The source made the active and inactive calls. No stated cut-off is given here; in the data, active means growth inhibition above about 70%; inactive means the rest.

Experiments:
[1] = NCI Yeast Anticancer Drug Screen. Data for the rad52 strain (AID 147);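 further: 0% = growth of vehicle-treated control cultures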; settings: S. cerevisiae rad52 mutant growth inhibition, stronger effect = higher value
Summary of the method: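 Screen used a yeast mutant impaired in DNA repair. After compound exposure, growth was measured. Values reflect inhibition compared with vehicle-treated cells.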

[2] = NCI Yeast Anticancer Drug Screen. Data for the wt1 strain (AID 149);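 further: 0% = growth of vehicle-treated wt1 cultures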; settings: S. cerevisiae wt1 strain (SPY 50644) growth inhibition, stronger effect = higher value
Summary of the method: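 Each compound is tested on wt1 yeast and the loss of growth versus vehicle gives the inhibition value.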

[3] = NCI Yeast Anticancer Drug Screen. Data for the rad50EPP+ strain (AID 151);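 further: 0% = growth of vehicle-treated control cultures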; settings: S. cerevisiae rad50 mutant strain, stronger effect = higher value
Summary of the method: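 Exposing the rad50EPP+ strain to each compound, growth was compared with vehicle-only cultures to give inhibition.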

[4] = NCI Yeast Anticancer Drug Screen. Data for the mgt1 strain (AID 153); settings: S. cerevisiae mgt1 mutant growth inhibition, stronger effect = higher value
Summary of the method: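 Genetically defined yeast (mgt1) treated with compound; inhibition of growth expressed against vehicle-treated controls.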

[5] = NCI Yeast Anticancer Drug Screen. Data for the rad50 strain (AID 155);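 further: 0% = growth of vehicle-only cultures of the same strain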; settings: S. cerevisiae rad50 strain growth inhibition, stronger effect = higher value
Summary of the method: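 Vehicle-treated cultures provide the reference for the growth inhibition reported for compound-exposed, repair-deficient yeast.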

[6] = NCI Yeast Anticancer Drug Screen. Data for the mec2-1 strain (AID 157); settings: S. cerevisiae mec2-1 strain, stronger effect = higher value
Summary of the method: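 Readout is yeast growth inhibition, normalised to vehicle-treated controls, in the mec2-1 strain exposed to compound.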

[7] = NCI Yeast Anticancer Drug Screen. Data for the rad14 strain (AID 159);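 further: 0% = growth of vehicle-treated control cultures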; settings: S. cerevisiae rad14 strain growth inhibition, stronger effect = higher value
Summary of the method: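 Inhibition of growth is reported for a repair-deficient yeast mutant following compound treatment, calculated relative to cultures that received vehicle.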

[8] = NCI Yeast Anticancer Drug Screen. Data for the sgs1 mgt1 strain (AID 161);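 further: 0% = growth of cultures given vehicle only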; settings: S. cerevisiae sgs1 mgt1 strain, stronger effect = higher value
Summary of the method: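 Yeast cells carrying a defined DNA-repair defect were exposed to test compounds. Growth inhibition was measured relative to vehicle-treated controls.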

[9] = NCI Yeast Anticancer Drug Screen. Data for the CLN2oe strain (AID 163);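 further: 0% = growth of vehicle-only control cultures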; settings: S. cerevisiae CLN2oe strain, stronger effect = higher value
Summary of the method: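 Values reflect how much compound exposure reduced yeast growth, referenced to vehicle-exposed cells. Assay organism is a strain with a defined genetic change affecting cell-cycle control.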

[10] = NCI Yeast Anticancer Drug Screen. Data for the cln2 rad14 strain (AID 165);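 further: 0% = growth equal to vehicle treated cultures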; settings: S. cerevisiae cln2 rad14 strain, stronger effect = higher value
Summary of the method: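 Relative to vehicle controls, growth inhibition of compound-treated cln2 rad14 yeast was recorded.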

[11] = NCI Yeast Anticancer Drug Screen. Data for the bub3 strain (AID 167); settings: S. cerevisiae bub3 mutant strain, stronger effect = higher value
Summary of the method: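 Mutant yeast screening strain plus compound; vehicle-treated cultures serve as the 0% inhibition reference.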

[12] = NCI Yeast Anticancer Drug Screen. Data for the wt2 strain (AID 169); settings: S. cerevisiae wt2 strain growth inhibition, stronger effect = higher value
Summary of the method: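 Values express reduction in yeast growth under compound treatment, referenced to vehicle-treated cells.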

[13] = NCI Yeast Anticancer Drug Screen. Data for the sgs1 strain (AID 173);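 further: 0% = growth of vehicle-only control cultures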; settings: S. cerevisiae sgs1 mutant, stronger effect = higher value
Summary of the method: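 Treat defined-mutant yeast with compound; measure growth; calculate inhibition relative to vehicle-treated cells.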

[14] = NCI Yeast Anticancer Drug Screen. Data for the mlh1 rad18 strain (AID 175); settings: S. cerevisiae mlh1 rad18 strain growth inhibition, stronger effect = higher value
Summary of the method: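 Test agents were incubated with a yeast strain of defined genotype (DNA damage repair defect). Inhibition of growth was derived by comparison with vehicle-exposed cultures.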

[15] = NCI Yeast Anticancer Drug Screen. Data for the rad18 strain (AID 177); settings: S. cerevisiae rad18 mutant growth inhibition, stronger effect = higher value
Summary of the method: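 A genetically defined yeast mutant impaired in DNA damage repair was treated with test compounds, then its growth was measured against cultures receiving vehicle alone.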

[16] = at 5.0 µM (retest, dose inferred, filed as 0.5)
[17] = at 50.0 µM (retest, dose inferred, filed as 5.0)

Measured: growth inhibition

O=C(O)C1OC1(c1cccc(Cl)c1)c1ccccc1Cl (stereo unspecified)
active: [1]; at 100.0 µM 91% | [2]; at 100.0 µM 93% | [4]; at 100.0 µM 95% | [5]; at 50.0 µM 90.1% | [5]; at 100.0 µM 88% | [6]; at 50.0 µM 92% | [6]; at 100.0 µM 94% | [7]; at 33.0 µM 75% | [7]; at 100.0 µM 91% | [8]; [17] 93% | [8]; at 50.0 µM 93.1% | [9]; at 100.0 µM 93% | [10]; [17] 96% | [10]; at 50.0 µM 90.7% | [11]; at 33.0 µM 70% | [11]; [17] 95% | [11]; at 50.0 µM 89.9% | [11]; at 100.0 µM 92% | [12]; at 100.0 µM 93% | [13]; at 100.0 µM 90% | [14]; at 50.0 µM 90.5% | [15]; at 100.0 µM 90%
inactive: [1]; at 1.2 µM -9% | [1]; at 3.7 µM -8% | [1]; at 11.0 µM 13% | [1]; at 33.0 µM 56% | [2]; at 1.2 µM -18% | [2]; at 3.7 µM -15% | [2]; at 11.0 µM -15% | [2]; at 33.0 µM 41% | [3]; at 1.2 µM 0% | [3]; at 3.7 µM 9% | [3]; at 11.0 µM 12% | [3]; at 33.0 µM 25% | [3]; at 100.0 µM 36% | [4]; at 1.2 µM 17% | [4]; at 3.7 µM 16% | [4]; at 11.0 µM 28% | [4]; at 33.0 µM 67% | [5]; at 1.2 µM 1% | [5]; at 3.7 µM 7% | [5]; [16] 43% | [5]; at 11.0 µM 12% | [5]; at 33.0 µM 48% | [5]; [17] 59% | [6]; at 1.2 µM -6% | [6]; at 3.7 µM -13% | [6]; [16] 57% | [6]; at 11.0 µM 2% | [6]; at 33.0 µM 58% | [6]; [17] 61% | [7]; at 1.2 µM -19% | [7]; at 3.7 µM -12% | [7]; at 11.0 µM -11% | [8]; [16] -12% | [9]; at 1.2 µM 15% | [9]; at 3.7 µM 16% | [9]; at 11.0 µM 13% | [9]; at 33.0 µM 39% | [10]; [16] 54% | [11]; at 1.2 µM 0% | [11]; at 3.7 µM -5% | [11]; [16] 30% | [11]; at 11.0 µM 9% | [12]; at 1.2 µM -35% | [12]; at 3.7 µM -20% | [12]; at 11.0 µM -18% | [12]; at 33.0 µM 26% | [13]; at 1.2 µM -13% | [13]; at 3.7 µM -5% | [13]; at 11.0 µM 1% | [13]; at 33.0 µM 51% | [14]; [16] 47% | [14]; [17] 53% | [15]; at 1.2 µM -6% | [15]; at 3.7 µM -16% | [15]; at 11.0 µM 3% | [15]; at 33.0 µM 57%

NNc1c(F)c(F)cc(F)c1F
inactive: [1]; at 1.2 µM -11% | [1]; at 3.7 µM -19% | [1]; at 11.0 µM -21% | [1]; at 33.0 µM -11% | [1]; at 100.0 µM 21% | [2]; at 1.2 µM -28% | [2]; at 3.7 µM -27% | [2]; at 11.0 µM -20% | [2]; at 33.0 µM -26% | [2]; at 100.0 µM -14% | [3]; at 1.2 µM 2% | [3]; at 3.7 µM -1% | [3]; at 11.0 µM 21% | [3]; at 33.0 µM 54% | [4]; at 1.2 µM -17% | [4]; at 3.7 µM -23% | [4]; at 11.0 µM -17% | [4]; at 33.0 µM -6% | [4]; at 100.0 µM 7% | [5]; at 1.2 µM -15% | [5]; at 3.7 µM -22% | [5]; [16] -16% | [5]; at 11.0 µM -18% | [5]; at 33.0 µM -15% | [5]; [17] 8% | [5]; at 50.0 µM 24.8% | [5]; at 100.0 µM 25% | [6]; at 1.2 µM -37% | [6]; at 3.7 µM -35% | [6]; [16] -11% | [6]; at 11.0 µM -38% | [6]; at 33.0 µM -20% | [6]; [17] 6% | [6]; at 50.0 µM 33.1% | [6]; at 100.0 µM 35% | [7]; at 1.2 µM -25% | [7]; at 3.7 µM -25% | [7]; at 11.0 µM -27% | [7]; at 33.0 µM -21% | [7]; at 100.0 µM -4% | [8]; [16] 0% | [8]; [17] 23% | [8]; at 50.0 µM 67.9% | [9]; at 1.2 µM 0% | [9]; at 3.7 µM -4% | [9]; at 11.0 µM 3% | [9]; at 33.0 µM 18% | [9]; at 100.0 µM 26% | [10]; [16] 21% | [10]; [17] 42% | [10]; at 50.0 µM 46.9% | [11]; at 1.2 µM -11% | [11]; at 3.7 µM -18% | [11]; [16] 27% | [11]; at 11.0 µM -3% | [11]; at 33.0 µM 10% | [11]; at 100.0 µM 47% | [12]; at 1.2 µM -27% | [12]; at 3.7 µM -24% | [12]; at 11.0 µM -22% | [12]; at 33.0 µM -20% | [12]; at 100.0 µM -13% | [13]; at 1.2 µM -3% | [13]; at 3.7 µM 8% | [13]; at 11.0 µM 18% | [13]; at 33.0 µM 32% | [13]; at 100.0 µM 66% | [14]; [16] 7% | [14]; [17] 36% | [14]; at 50.0 µM 25% | [15]; at 1.2 µM -9% | [15]; at 3.7 µM -20% | [15]; at 11.0 µM -17% | [15]; at 33.0 µM -20% | [15]; at 100.0 µM 6%
active: [3]; at 100.0 µM 82% | [11]; [17] 70% | [11]; at 50.0 µM 84.6%
